This excerpt belongs to a sample that is enriched for hits.
mHTT-CaM PPI inh = inhibitors of human mutant huntingtin-calmodulin interaction; P42858; AlphaScreen His-mHTT/GST-CaM binding, luminescence; inhibition, % at 15 µM; actives 3.6% (n = 190,000); AID 1671202
Target sequence (P42858 whole entry, looked up, change not shown): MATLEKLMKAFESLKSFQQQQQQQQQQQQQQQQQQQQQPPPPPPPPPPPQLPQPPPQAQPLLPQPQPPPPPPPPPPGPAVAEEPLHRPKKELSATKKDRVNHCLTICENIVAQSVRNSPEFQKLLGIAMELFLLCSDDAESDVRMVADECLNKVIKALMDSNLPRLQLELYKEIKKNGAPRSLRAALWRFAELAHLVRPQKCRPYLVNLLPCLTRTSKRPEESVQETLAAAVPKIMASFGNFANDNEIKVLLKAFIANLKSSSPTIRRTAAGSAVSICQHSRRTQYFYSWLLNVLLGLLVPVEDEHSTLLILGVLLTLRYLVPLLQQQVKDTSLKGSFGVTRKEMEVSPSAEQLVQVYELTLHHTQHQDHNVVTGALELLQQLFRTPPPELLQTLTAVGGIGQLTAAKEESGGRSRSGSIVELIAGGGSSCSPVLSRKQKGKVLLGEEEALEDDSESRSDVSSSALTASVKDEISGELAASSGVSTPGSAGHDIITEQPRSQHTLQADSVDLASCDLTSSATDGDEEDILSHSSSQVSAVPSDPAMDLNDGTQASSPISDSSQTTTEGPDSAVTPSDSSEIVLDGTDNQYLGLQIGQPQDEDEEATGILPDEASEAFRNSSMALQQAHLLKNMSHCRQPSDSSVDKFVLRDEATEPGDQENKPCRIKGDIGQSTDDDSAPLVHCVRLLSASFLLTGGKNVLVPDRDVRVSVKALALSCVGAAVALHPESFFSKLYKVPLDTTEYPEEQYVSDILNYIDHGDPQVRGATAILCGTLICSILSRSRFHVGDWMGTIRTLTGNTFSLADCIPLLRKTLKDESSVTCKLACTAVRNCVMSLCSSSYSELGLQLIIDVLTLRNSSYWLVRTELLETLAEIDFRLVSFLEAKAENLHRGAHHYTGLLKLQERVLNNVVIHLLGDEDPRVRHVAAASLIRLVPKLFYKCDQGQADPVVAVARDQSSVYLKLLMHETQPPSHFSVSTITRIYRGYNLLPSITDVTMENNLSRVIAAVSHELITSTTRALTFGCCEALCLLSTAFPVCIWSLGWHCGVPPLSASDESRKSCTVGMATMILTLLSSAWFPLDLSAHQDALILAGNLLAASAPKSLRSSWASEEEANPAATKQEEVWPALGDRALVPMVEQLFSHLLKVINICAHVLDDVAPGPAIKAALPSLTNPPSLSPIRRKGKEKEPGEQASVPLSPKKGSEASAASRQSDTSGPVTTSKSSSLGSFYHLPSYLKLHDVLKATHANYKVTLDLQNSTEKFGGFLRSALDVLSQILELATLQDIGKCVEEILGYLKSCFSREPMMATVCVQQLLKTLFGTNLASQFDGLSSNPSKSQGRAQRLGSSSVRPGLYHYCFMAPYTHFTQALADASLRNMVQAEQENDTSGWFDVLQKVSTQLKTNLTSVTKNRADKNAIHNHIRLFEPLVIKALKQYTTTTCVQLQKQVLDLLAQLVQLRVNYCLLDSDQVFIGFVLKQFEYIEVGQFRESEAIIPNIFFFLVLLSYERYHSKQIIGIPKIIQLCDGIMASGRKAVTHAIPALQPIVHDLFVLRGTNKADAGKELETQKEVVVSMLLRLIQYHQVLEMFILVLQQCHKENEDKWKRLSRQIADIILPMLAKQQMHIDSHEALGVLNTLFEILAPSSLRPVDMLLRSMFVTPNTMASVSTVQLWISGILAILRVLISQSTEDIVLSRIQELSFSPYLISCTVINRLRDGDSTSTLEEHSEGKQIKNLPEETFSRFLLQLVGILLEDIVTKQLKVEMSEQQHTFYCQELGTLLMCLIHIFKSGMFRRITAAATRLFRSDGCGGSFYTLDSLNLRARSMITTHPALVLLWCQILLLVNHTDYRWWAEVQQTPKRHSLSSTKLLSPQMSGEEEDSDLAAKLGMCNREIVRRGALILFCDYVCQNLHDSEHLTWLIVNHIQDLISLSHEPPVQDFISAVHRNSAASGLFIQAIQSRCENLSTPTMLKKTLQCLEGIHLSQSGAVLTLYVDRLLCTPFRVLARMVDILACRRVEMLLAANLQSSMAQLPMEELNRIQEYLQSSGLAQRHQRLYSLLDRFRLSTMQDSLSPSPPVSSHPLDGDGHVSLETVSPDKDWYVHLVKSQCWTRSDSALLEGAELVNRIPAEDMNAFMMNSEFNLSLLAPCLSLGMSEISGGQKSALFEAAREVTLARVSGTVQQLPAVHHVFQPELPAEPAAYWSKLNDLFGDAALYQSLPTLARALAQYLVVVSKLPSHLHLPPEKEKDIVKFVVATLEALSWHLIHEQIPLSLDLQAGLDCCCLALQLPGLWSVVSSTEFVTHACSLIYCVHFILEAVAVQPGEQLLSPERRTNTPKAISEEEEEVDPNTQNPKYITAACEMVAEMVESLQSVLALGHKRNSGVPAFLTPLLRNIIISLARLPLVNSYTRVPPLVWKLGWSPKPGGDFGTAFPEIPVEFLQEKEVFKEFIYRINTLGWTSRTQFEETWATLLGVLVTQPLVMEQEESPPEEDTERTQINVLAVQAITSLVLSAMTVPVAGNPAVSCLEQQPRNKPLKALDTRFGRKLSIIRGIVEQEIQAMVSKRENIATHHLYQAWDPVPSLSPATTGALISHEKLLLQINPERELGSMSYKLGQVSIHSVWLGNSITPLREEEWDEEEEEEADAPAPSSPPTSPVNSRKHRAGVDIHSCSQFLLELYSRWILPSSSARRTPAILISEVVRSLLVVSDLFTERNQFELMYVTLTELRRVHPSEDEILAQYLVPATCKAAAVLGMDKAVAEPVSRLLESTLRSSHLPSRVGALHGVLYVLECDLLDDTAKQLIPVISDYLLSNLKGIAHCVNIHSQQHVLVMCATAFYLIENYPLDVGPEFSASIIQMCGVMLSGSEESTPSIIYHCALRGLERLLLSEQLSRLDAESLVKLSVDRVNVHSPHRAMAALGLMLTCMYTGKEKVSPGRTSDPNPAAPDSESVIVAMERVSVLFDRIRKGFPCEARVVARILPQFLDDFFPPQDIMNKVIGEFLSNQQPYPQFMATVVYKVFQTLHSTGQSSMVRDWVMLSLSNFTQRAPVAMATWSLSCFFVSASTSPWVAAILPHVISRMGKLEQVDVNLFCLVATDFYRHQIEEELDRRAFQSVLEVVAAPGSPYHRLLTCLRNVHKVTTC
Pf apPOL block = Pf-apPOL DNA polymerase inhibition | inhibition, % at 10 µM | actives 0.25% (n = 210,000) | Recombinant Pf-apPOL, molecular beacon fluorescence, 1.5 h
Hits are given with their value; 0 = inactive; - = not tested or not shown; ! = repeats disagree. No stated cut-off is given here; in the data, active means inhibition above about 50%; inactive means the rest.

SMILES	mHTT-CaM PPI inh	Pf apPOL block
CCC(=O)NCc1nc2c(n1C)CN(S(=O)(=O)c1cccc(C)c1)CC2	0	0
COc1ccc(C2CC(c3ccccc3)=NN2C(=O)CN2CCOCC2)cc1 (centres undefined)	0	0
O=C(CC1CC1)NC1CCc2[nH]c3ccc(Cl)cc3c2C1 (centres undefined)	87.6	0
COc1ccc(CNC(=O)C2CCCN(c3nc4nc[nH]c(=O)c4s3)C2)cc1OC (centres undefined)	0	0
Cc1cc(C)cc(-n2ccnc2SCC(=O)Nc2cccc(C(F)(F)F)c2)c1	52.0	0
CCNc1cc(N2CCCC(CCC(=O)NCc3ccco3)C2)ncn1 (centres undefined)	0	0
Cc1cccc(N2CCN(C(=O)C3CCCN(c4cnn(C)c(=O)c4)C3)CC2)c1C (centres undefined)	0	0
N#CCc1nc(-c2ccccn2)n[nH]1	-	0
Cc1ccc2c(c1)C(=O)N1CCCC1C(=O)N2CC(=O)NCc1ccco1 (centres undefined)	0	0
COc1ccc(-c2cn3c(n2)N(C(=O)Cc2cccs2)CCC3)cc1	0	0
Cc1ccccc1S(=O)(=O)N1CCC(c2nc(CNC(=O)C3CCC3)cs2)CC1	0	0
Cc1ccc2[nH]c3c(c2c1)CCCC3NCCCO (centres undefined)	0	0
CSc1nnc2c(n1)OC(c1ccc(Br)o1)N(C(C)=O)c1ccccc1-2 (centres undefined)	0	0
O=C(c1ccc2[nH]ccc2c1)N1CCc2nc3cc(-c4ccccc4Cl)[nH]n3c(=O)c2C1	96	0
O=C(CCSc1ccccc1)N1CCN(c2ccc(-c3ccccn3)nn2)CC1	100	0
Cc1cccc(C(=O)N2N=C(c3cccc(Br)c3)CC2(O)C(F)(F)F)c1 (centres undefined)	0	0
COc1cc(OC)c(OC)cc1CN1CCc2nc(Nc3ccc4c(c3)OCO4)ncc2C1	50.3	0
CC(=O)CC1c2cc(F)ccc2C=C(c2ccsc2)N1c1ccc(C#CC2(O)CCCCC2)cc1 (centres undefined)	0	0
O=C1CCCC(=O)N1CCS(=O)(=O)NC1CC(=O)N(C2CC2)C1 (centres undefined)	0	0
COc1ccc(C(=O)CC2(O)C(=O)Nc3ccccc32)cc1[N+](=O)[O-] (centres undefined)	0	0
Nc1c(S(=O)(=O)O)cc(Br)c2c1C(=O)c1ccccc1C2=O	0	0
CSc1ccc(CN2CCN(c3cnn4c(C5CC5)nnc4c3)CC2)cc1	0	0
O=C(CSc1nc2ccccc2[nH]1)Nc1ccc(N2CCOCC2)c(Cl)c1	0	0
CCCn1cc2c3c(cccc31)CN(C(=O)COc1ccccc1)CC2	50	0
Cc1[nH]nc(-c2ccc(F)cc2)c1NC(=O)COc1ccccc1	0	0
SMILES	mHTT-CaM PPI inh	Pf apPOL block
COc1cccc(OC)c1C(=O)Oc1cc(C)c2c(c1)OC(=Cc1cccnc1)C2=O	0	0
O=C(NCc1ccccn1)C1CC(=O)N(CCc2c[nH]c3ccc(Cl)cc23)C1 (centres undefined)	92.5	0
CCOc1ccc(/C=C2\SC(=N)N(c3ccc4c(c3)OCO4)C2=O)cc1OC	0	0
Cc1ccc2oc(-c3ccc(NC(=O)c4ccccc4[N+](=O)[O-])cc3)nc2c1	0	0
COc1ccccc1N1CCN(C(=O)CC(c2ccccc2)c2ccccc2)CC1	76	0
CCCNC(=O)c1ccc(CN2C(=O)COc3ccc(C)cc32)cc1	0	0
COc1cccc(C2C=C(c3ccc(C)cc3)Nc3ncnn32)c1 (centres undefined)	0	0
O=C(Nc1cccnc1)c1ccc(Cl)cc1Cl	0	0
O=C(O)C1(c2ccc([N+](=O)[O-])cc2)CCCC1	94	0
O=C(c1cccc(-n2cnnn2)c1)N1CCC(c2nnc(C3CC3)o2)CC1	0	0
Cc1noc(C)c1C1CCCN1Cc1ccccc1Br (centres undefined)	0	0
CCC1(CC)OC(c2cccc([N+](=O)[O-])c2)Nc2ccccc21 (centres undefined)	0	0
CCC(=O)N1c2ccc(S(=O)(=O)NCc3ccc(OC)cc3)cc2CC1C (centres undefined)	0	0
CCSc1nnc2c(n1)OC(c1cn[nH]c1-c1ccccc1)Nc1ccccc1-2 (centres undefined)	0	0
CCOc1ccc(-c2ccnc3c(C(=O)NCc4cc(F)cc(F)c4)cnn23)cc1	0	0
CC(NC(=O)c1ccco1)C(=O)O (centres undefined)	0	0
O=C(CC(NCc1ccccn1)C(=O)O)Nc1cc(Cl)ccc1Cl (centres undefined)	100	0
COc1ccc(/C=C2\C=C(c3ccccc3)N(c3ccc(O)cc3)C2=O)cc1	59.0	0
COc1cccc(CNc2ncccn2)c1OC	0	0
Cc1nccn1Cc1noc(C2CCC2)n1	0	0
CCCn1cc(C2=CCN(S(=O)(=O)c3ccc(Cl)s3)CC2)c2cccnc21	0	0
CC(C)C(=O)N1N=C(c2ccc([N+](=O)[O-])cc2)CC1(O)C(F)(F)F (centres undefined)	0	0
CC(NC(=O)C(=O)NCC1CCCO1)c1ccccc1 (centres undefined)	0	0
Cc1cccc(CNC(=O)c2nn(C)c3c2CN(C(=O)C(C)C)CC3)c1	0	67
O=C(NCC1OCCc2ccccc21)c1ccccc1[N+](=O)[O-] (centres undefined)	0	0
SMILES	mHTT-CaM PPI inh	Pf apPOL block
Clc1cccc(-c2cc3ccccn3c2)c1	63	0
Cc1cccc(CN2CCc3nc(N4CCCC4)ncc3C2)c1	84	0
O=C(NCCc1c[nH]c2ccccc12)c1cc2nc(-c3ccco3)cc(C(F)(F)Cl)n2n1	76.0	0
CC(C)(Oc1ccc(Cl)cc1)C(=O)Nc1ccccc1F	0	0
Cn1c(C(=O)NCCN2CCCC2)cc2c1CCN(Cc1cccc(F)c1)C2	79.2	0
Cc1cc(NC(=O)c2ccco2)n(-c2nc3ccccc3n2C)n1	0	0
Cn1c(C2CCN(C(=O)Nc3cccc(Br)c3)CC2)cc(=O)n2nccc12	0	0
O=C(Nc1cccc(F)c1)N1CCCC2(C1)Nc1cccnc1NC2=NCc1ccccc1 (centres undefined)	64.0	0
COc1ccc(NCC(O)Cn2c(C)c(C)c3ccccc32)cc1 (centres undefined)	57.0	0
Cc1cccc(N2COc3ccc(Br)cc3C2)c1	99	0
O=C(Nc1cccc(-c2ccc(N3CCCCC3)nn2)c1)c1ccccc1[N+](=O)[O-]	0	0
CCOC(=O)COc1ccc2c(c1)OC(=Cc1cc(Br)cc3c1OCOC3)C2=O	0	0
O=C(CCc1ccccc1)Nc1c2c(nn1-c1ccc([N+](=O)[O-])cc1)CSC2	0	0
COc1c[nH]c(C(=O)O)cc1=O	0	0
CN1C(=O)C2CCCCN2c2ccc(C(=O)NCc3ccccc3)cc21 (centres undefined)	0	0
O=C(CN1CCC2(CC1)N=C(c1ccc(Cl)cc1)C(=O)N2)Nc1ccccc1	0	0
Cc1nc2ccc3nc(NC(=O)c4ccccc4[N+](=O)[O-])sc3c2s1	0	0
O=C(Cc1nc(-c2ccccn2)n[nH]1)NC1CC1	100	0
CCCN1CCC(=O)N([C@H](COc2ccccc2)CC(C)C)CC1	0	0
COc1cc(C)c(C)cc1S(=O)(=O)Nc1cccc(-c2ccc(N3CCCC3)nn2)c1	76.6	0
Cc1ccc(O)c(N=Cc2cccc([N+](=O)[O-])c2O)c1	0	0
CC(C)(C)NC(=O)c1ccc2ccccc2n1	0	0
COc1ccc(S(=O)(=O)N2CCC(CN3CCCCC3)CC2)cc1OC	0	0
c1ccc(CN2CCc3nc(N4CCCC4)ncc3C2)cc1	0	0
Cc1cccc2oc(-c3cc(N=Cc4ccc([N+](=O)[O-])cc4)ccc3O)nc12	0	59
Cc1ccccc1N=c1scc(-c2ccccc2)n1Cc1ccco1	73	0
Cc1ccc(C(=O)N2CCC3(CC2)NC(=O)N(Cc2cc(C)ccc2C)C3=O)cc1	0	0
CN(C)c1ccc(C2C3=C(CCCC3=O)Nc3nc(SCc4ccccc4F)[nH]c(=O)c32)cc1 (centres undefined)	52.0	0

Screening data (PubChem)
